PLAP act – PLAP enzyme activators, biochemical, luminescence, HTS; Alkaline phosphatase, placental type (Homo sapiens), P05187; purified PLAP enzyme, luminescent substrate read-out; hits give high values; activation fold at 20 µM; 96,000 compounds, 1.2% hits; AID 696, 2007; in the data active means activation fold above about 2
TNAP act mid DEA – human TNAP enzyme activators, primary screen, biochemical, luminescent, intermediate phosphate acceptor level; activation factor at 20 µM; 64,000 tested, under 10 active; AID 813, 2007; purified TNAP, CDP-star luminescence, 100 mM DEA, 30 min; hits give high values; scale: 0 levamisole-inhibited, 1 vehicle-only enzyme;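 active means activation factor of at least 2 at 20 µM, relative to controls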
Target sequence (P05186 whole entry, looked up): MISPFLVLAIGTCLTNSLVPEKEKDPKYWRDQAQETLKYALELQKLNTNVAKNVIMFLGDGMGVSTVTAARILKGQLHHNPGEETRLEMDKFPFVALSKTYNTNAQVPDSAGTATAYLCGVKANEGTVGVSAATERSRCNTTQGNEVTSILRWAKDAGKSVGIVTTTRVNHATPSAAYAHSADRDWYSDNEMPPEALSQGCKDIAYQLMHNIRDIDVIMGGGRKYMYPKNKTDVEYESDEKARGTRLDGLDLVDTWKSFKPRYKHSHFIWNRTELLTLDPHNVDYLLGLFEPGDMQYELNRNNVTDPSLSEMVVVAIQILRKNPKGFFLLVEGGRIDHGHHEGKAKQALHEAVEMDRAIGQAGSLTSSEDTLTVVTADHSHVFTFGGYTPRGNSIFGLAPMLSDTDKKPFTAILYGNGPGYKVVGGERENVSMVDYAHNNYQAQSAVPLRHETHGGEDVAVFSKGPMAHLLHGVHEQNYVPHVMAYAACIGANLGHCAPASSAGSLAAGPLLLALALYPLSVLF
D1 mod – D1 CRE-luciferase signal change, two-sided – cell-based, HEK293 D1, dopamine EC30, D1 allosteric modulator project, primary screen. dopamine EC30 potentiation; actives deviate in either direction. B-score at 10 µM. 58,000 compounds, 5.9% hits;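 active means luminescence count or its row- and column-corrected plate score outside the 99.7% band of the plate's sample wells, on either side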
HePTP inhibitor – inhibitors of human HePTP phosphatase, primary screen, biochemical, absorbance, leukemia target. Tyrosine-protein phosphatase non-receptor type 7 (Homo sapiens), P35236. recombinant HePTP phosphatase activity, OD absorbance. inhibition, % at 20 µM. 110,000 compounds, 0.64% hits. AID 521, 2006; in the data active means inhibition above about 50%
DAT uptake mod – changed hDAT dopamine uptake under cocaine IC80, either direction, primary screen, cocaine antagonist project, cell-based, LLC-PK1 hDAT, [14C]-dopamine uptake, MLSMR | AID 449768, 2010 | B-score at 10 µM | 110,000 compounds, 1.3% hits | LLC-PK1 hDAT cells, [14C]-dopamine uptake with cocaine IC80; actives deviate in either direction;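 active means Z score or B-score, a plate-position-corrected score, falls beyond the plate's 99.7% confidence bounds, in either direction; inactive means both scores lie inside the 99.7% bounds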
Candida biofilm – clotrimazole potentiators killing Candida biofilms, primary screen, with clotrimazole, Alamar Blue; C. albicans biofilm + clotrimazole; AID 834, 2007; inhibition, % at 6 µM; 85,000 compounds, 0.14% hits;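 active means inhibition above 20%; inactive means inhibition below 20%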;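 further: preformed 24 hr biofilms exposed to compound for 48 hr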
D1 PAM confirm – D1 receptor positive allosteric modulators, retest, confirmation, cell-based, HEK293 D1, CRE-luciferase, duplicate; shares compounds with D1 mod; dopamine EC30 potentiation; hits give high values; luminescence at 10 µM; 2,200 compounds, 88% hits; AID 642, 2007;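 active means luminescence in either of two replicates above the same-plate mean plus 3 SD of the low-dose dopamine control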
D1 ag no DA – D1 receptor agonism without dopamine, confirmation, mechanism study for D1 allosteric modulator project, cell-based, HEK293 D1, CRE-luciferase, secondary assay 1; shares compounds with D1 mod; luminescence, no dopamine; hits give high values; luminescence at 10 µM; 1,900 compounds, 0.8% hits; AID 646, 2007; in the data active means luminescence above about 3900
Isoprot counter – alters isoproterenol CRE-luciferase response in HEK293 cells | HEK293 D1 CRE-luciferase, isoproterenol EC30 counter-screen; hits give high values | AID 647 | luminescence at 10 µM | shares compounds with D1 mod | 2,200 compounds, 63% hits;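 active means luminescence in either replicate above plate mean of wells with a partly effective reference agonist dose plus 3 SD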;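 further: isoproterenol raises cAMP through native beta-adrenoceptor Gs so signal bypasses D1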
A number is an active result; i = inactive; nt = not tested or not shown. The full list was thinned out, with hits kept by preference.

SMILES	PLAP act	TNAP act mid DEA	D1 mod	HePTP inhibitor	DAT uptake mod	Candida biofilm	D1 PAM confirm	D1 ag no DA	Isoprot counter
O=S(=O)(c1ccccc1)c1nc(-c2ccco2)oc1N1CCCCCC1	i	i	6.6	i	i	i	10268	i	i
O=[N+]([O-])c1ccc2c(c1)S(=O)(=O)NC2=NCCCN1CCOCC1	nt	nt	nt	i	nt	nt	nt	nt	nt
CCSc1oc(-c2ccco2)nc1S(=O)(=O)c1ccccc1	nt	i	2.97	i	i	i	24204	i	3872
COC(=O)c1cccc(N2C(=O)C=CC2=O)c1	nt	nt	nt	i	nt	nt	nt	nt	nt
CCOC(=O)c1oc2cccc(O)c2c1CN1CCOCC1	i	i	5.8	i	i	i	7884	i	i
C#CCOc1c(Br)cc(/C=C2\C(=O)NC(=O)N(c3cc(C)cc(C)c3)C2=O)cc1OC	nt	nt	nt	i	nt	nt	nt	nt	nt
O=C(COc1ccc2ccccc2c1)NCc1ccc(F)cc1	nt	nt	nt	i	nt	nt	nt	nt	nt
CCCc1cc(=O)[nH]c(NCc2ccc(Cl)cc2)n1	i	i	2.8	i	i	i	8064	i	i
COC(=O)c1ccccc1NC(=O)c1ccc2c(c1)OCCO2	i	i	3.9	i	i	i	11420	i	i
Cc1ccccc1OCCOc1cccc(/C=N/n2cnnc2)c1	nt	nt	nt	i	nt	nt	nt	nt	nt
c1cncc(-c2nc(N3CCCCCC3)c3ccccc3n2)c1	i	i	12	i	nt	i	14412	i	4184
COc1ccc(C2/C(=C(\O)c3ccc(C)cc3)C(=O)C(=O)N2c2ncc(S(=O)(=O)c3ccc([N+](=O)[O-])cc3)s2)cc1 (stereo not drawn)	nt	nt	nt	i	nt	nt	nt	nt	nt
CC(=O)c1cccc(N2C(=O)C3CCCCC3C2=O)c1 (stereo not drawn)	nt	nt	nt	i	nt	nt	nt	nt	nt
CCOC(=O)N1CCN(c2ncnc3c2[nH]c2ccc(F)cc23)CC1	i	nt	nt	nt	i	nt	nt	nt	nt
CCOC(=O)C1=C(C)NC(C)=C(C(=O)OCC)C1C(=O)OCC(=O)c1ccc2c(c1)OCCO2	i	i	10.3	i	i	i	7616	i	3568
COC(=O)c1ccccc1NC(=O)c1ccc(NS(C)(=O)=O)cc1	i	i	8	i	i	i	9992	i	3504
COc1ccccc1N1C(=O)c2cccc3c(N(C)C)ccc(c23)C1=O	nt	nt	nt	i	nt	nt	nt	nt	nt
O=C1CC(c2ccccc2)Sc2ccccc2N1 (stereo not drawn)	i	i	26	i	i	i	18012	i	3720
COC(=O)c1nc2n(n1)C(c1ccc(OC)c(OC)c1OC)C1=C(CCCC1=O)N2 (stereo not drawn)	i	i	i	i	i	nt	nt	nt	nt
CC(C)Sc1oc(-c2ccco2)nc1S(=O)(=O)c1ccc(F)cc1	nt	i	i	i	i	nt	nt	nt	nt
O=C(Nc1cccc(O)c1)c1cccc(NC(=O)c2ccccc2-c2ccccc2C(=O)O)c1	nt	nt	nt	i	nt	nt	nt	nt	nt
COc1cc(-c2nc(S(=O)(=O)c3ccccc3)c(N3CCOCC3)o2)cc(OC)c1OC	i	i	5.08	i	i	i	11504	i	5088
CCNc1nc(C)nc2c1oc1ccccc12	i	i	9.33	i	i	i	16376	nt	3480
COc1cc2c(cc1OC)CN(S(=O)(=O)c1ccc3c(c1)OCCO3)CC2	i	i	5.3	i	i	i	15328	i	3488
CCCOc1ccc(-c2nc(OCC)c3ccccc3n2)cc1	i	nt	nt	nt	i	i	nt	nt	nt
CCN(CC)c1ccc(/C=C2/C(=O)NN(c3ccc(I)cc3)C2=O)c(O)c1	nt	nt	nt	i	nt	nt	nt	nt	nt

Screening data deposited in PubChem BioAssay by several laboratories.
